This passage reports growth results from PubChem BioAssay (NCI).

About 83,000 compounds went through this panel and 20% of them were active in at least one assay; those are over-represented in the sample as a whole.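 96-well plates, one dose, 48 hours. Percent growth reported; active if below 10.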 Active and inactive are the calls of the source.

The assay concerns EKVX NSCLC. Briefly: NCI-60 one-dose screen, 48 h (100 = growth as untreated, 0 = no growth, -100 = all killed). The following applies: 10 µM unless noted. The method, then:
Growth inhibition of the EKVX human Non-Small Cell Lung tumor cell line is measured as a screen for anti-cancer activity. Cells are grown in 96 well plates and exposed to the test compound for 48 hours. Compounds are tested at a single concentration, which is 10^-5 M for most compounds. The reported endpoint is percent growth (GI% or GIPRCNT), where numbers from 0 - 100% represent growth inhibition, and numbers from -100% - 0 represent cell death. For example, a value of 40 represents 60% growth inhibition. A value of 0 means no net growth occurred over the course of the experiment. A value of -40 indicates 40% of cells at the beginning of the experiment died by the end of the experiment. A value of -100 means all cells are dead at the end of the experiment.
NCI-60 Human Tumor Cell Lines Screen was performed using the standard one-dose NCI protocol, which is described in more detail at https://dtp.cancer.gov/discovery_development/nci-60/default.htm.
Compounds with GIPRCNT values below 10 were considered active. Activity score was based on GIPRCNT using the following formula: […]
Score is 0 for GIPRCNT values of 100 or above, 50 for GIPRCNT values of 0, and 100 for GIPRCNT values of -100.
Consider `Cc1nc2scc(-c3ccccc3)n2c(=O)c1CCO`, for which the growth is 92.3% (inactive).

On to `COc1cc(/C=C/C(=O)c2ccccc2O)ccc1OCCCOc1cc2c(cc1OC)C(=O)N1CCC[C@H]1C=N2`, for which the growth is 19.7% (inactive).

In the case of `C[N+](C)(C)c1ccc(CC2c3ccccc3-c3ccccc32)cc1`, the growth is 71.2% (inactive).

`O=C(CSc1nc(-c2ccc(Cl)cc2)cn1-c1ccc(Cl)cc1)c1ccc(Br)cc1`: the growth was 69.1% (inactive).

Regarding `COc1ccc(/C=C2\Oc3cc(OCCN4CCCC4)ccc3C2=O)c(OC)c1`, the growth was 98.1% (inactive).

For the compound `CCN(Cc1ccc(CN(CC)C(=O)C(Br)Br)cc1)C(=O)C(Br)Br`, the growth is 31.3% (inactive).

For the compound `O=c1cc(C2NCCc3c2[nH]c2ccccc32)c2c(ccc3ccccc32)o1` (stereo not given), the growth was 75.3% (inactive).

As for `Cc1c(C2=NNC(c3ccc4c(c3)OCO4)C2)[n+]([O-])c2ccccc2[n+]1[O-]` (stereo not given), the growth is 91.5% (inactive).

Take `Nc1nc(Cl)c2c(ncn2Cc2ccc(CCl)cc2)n1`: the growth is 103% (inactive).

Take `O=S(=O)(NCCNc1cc(-c2cn(-c3ccccc3)nc2-c2ccccc2)ccn1)c1cccc2ccccc12`: the growth is 36.5% (inactive).

With `C#CCN1C(=O)/C(=c2\sc3n(c2=O)C2C(NN=3)N(CC)C(=O)N2CC)c2ccccc21` (stereo not given), the growth is 64.9% (inactive).

`COc1cc2oc(-c3cccc(NC(=O)Nc4ccc5c(c4)OCO5)c3)cc(=O)c2c(OC)c1OC`: the growth was 86.2% (inactive).

Consider `CCCC1OC(c2ccc(C(C)C)cc2)OCC1CC` (stereo not given), for which the growth was 101% (inactive).

With `CCCCCCCC/C=C\CCCCCCCCOc1ccccc1CCOP(=O)(O)OCC[N+](C)(C)C`, the growth was 91.7% (inactive).

For `CS(=O)(=O)N(c1cc(-c2ccc3ncnc(Nc4cccc(Cl)c4)c3c2)cnc1Cl)S(C)(=O)=O`, the growth is -3.18% (active).

For `O=S(=O)(NCCCNc1nccc(-c2c(-c3ccc(F)c(O)c3)nc3sccn23)n1)c1ccc(Cl)cc1`, the growth is 101% (inactive).

As for `CSc1nc(-c2cc3ccccc3o2)cc(-c2ccc(Cl)cc2)c1C#N`, the growth was 73.7% (inactive).

Take `O=c1oc2c([nH]c3ccc4ccccc4c32)c2ccccc12`: the growth is 85.4% (inactive).

Consider `O=C(/C=C/CN1CCCCC1)Nc1cc2c(Nc3ccc(F)c(Cl)c3F)ncnc2cc1OCCOC(F)F`, for which the growth was 11.8% (inactive).

In the case of `C/C(=C\c1csc(C)n1)[C@@H]1C[C@@H]2O[C@]2(C)CCC[C@H](C)[C@H](O)[C@@H](C)C(=O)C(C)(C)[C@@H](O)CC(=O)N1`, the growth is -25.6% (active).

For the compound `O=C1CCCCN1CCCCC#Cc1ccccc1C#Cc1ccccn1`, the growth is 106% (inactive).

For `C=C1C(=O)O[C@H]2[C@H]1CC/C(COC(=O)NCCc1ccc(OC)cc1)=C\CC[C@@]1(C)O[C@@H]21`, the growth is 53.3% (inactive).

Take `Cc1oc2nc[nH]c(=O)c2c1C(=O)/C=C/c1ccc(Cl)cc1Cl`: the growth was 117% (inactive).

As for `Nc1nc(N)c2nc(CNc3ccc(C(=O)CC(CCC(=O)O)C(=O)O)cc3)cnc2n1` (stereo not given), the growth is 42.8% (inactive).

Take `C=CCc1cc(Cl)cc2c(OC(C)=O)c(C(C)=O)c(-c3ccccc3)nc12`: the growth was 75.5% (inactive).

Regarding `O=C(CNC(=O)c1cccc2ccccc12)Nc1ccccc1Oc1ccccc1`, the growth was 26.3% (inactive).

In the case of `O=[N+]([O-])c1c(S(=O)(=O)O)cc2cc(S(=O)(=O)O)ccc2c1[N+](=O)[O-]`, the growth is 101% (inactive).

In the case of `CC/C=C\C/C=C\C[C@H](O)C/C=C1/C(=O)C=C[C@H]1C/C=C\CCC(=O)OC`, the growth was 39% [8.25 µM] (inactive).

For `CC(=O)N1Cc2ccccc2C(C)Cc2cc(Cl)ccc21` (stereo not given), the growth is 94.5% (inactive).

For `COc1ccc2c(c1)C(C)Cc1c(N(C)C)ncnc1N2C` (stereo not given), the growth was 41.2% (inactive).

In the case of `Nc1ccccc1C#C/C=C\C#Cc1cccc(O)c1`, the growth was 71.8% (inactive).

As for `CC/C=C\C[C@H](O)C/C=C1/C(=O)C(Cl)=C[C@@H]1C/C=C\CCCC(=O)O`, the growth was 63.9% (inactive).

`O=C(Nc1cccc(Cl)c1)c1cc([N+](=O)[O-])ccc1O`: the growth is 60.5% (inactive).

In the case of `CCN(CC)CCC(=O)c1cccc2ccccc12`, the growth is 100% (inactive).

Regarding `CCSc1nnc(NC(=O)Cc2ccc(Cl)cc2)s1`, the growth was 103% (inactive).

With `COC(=O)CCCCCCN=Cc1c(O)c(O)c(C(C)C)c2cc(C)c(-c3c(C)cc4c(C(C)C)c(O)c(O)c(C=NCCCCCCC(=O)OC)c4c3O)c(O)c12`, the growth is 23.9% (inactive).

Take `Cc1ccc(S(=O)(=O)OCC(=O)Nc2ccc(C(=O)O)c(O)c2)cc1`: the growth is 103% (inactive).

Regarding `O=P([O-])(O)OP(=O)([O-])O.[NH-][C@H]1CCCC[C@@H]1[NH-].[OH-].[OH-].[Pt+4]`, the growth was 100% (inactive).

Regarding `COc1cc(C2C3=C(COC3=O)Nc3c2ccc2c3CCCC2)cc2c1OCO2` (stereo not given), the growth is 47.9% (inactive).

As to `O=C1NCC(c2cc3ccccc3[nH]c2=O)Nc2ccccc21` (stereo not given), the growth was 106% (inactive).
